Among all 2,300 compounds or so, about 1,200 (52%) were called active. Roughly 34% stayed inconclusive and do not appear here. Calls come from the whole dose curve; as a rule, active = well fitted inhibition curve with a large enough effect; inconclusive = small, poorly fitted or top-dose-only effect, or effect the other way; inactive = no such curve, though single readings can be large or run the other way. The set was probably picked from earlier hits. This is one part of the list.
% is set by controls: 0 for no effect and ±100 for the full control effect; potency is the fitted concentration of half-maximal effect.

The test in a line: Confirmation screen for delayed death inhibitors of the malarial parasite plastid, 48 hour incubation. Note: nearly all actives have a fitted effect of over 65% in size. The note with it: P. falciparum-infected erythrocytes, luciferase growth; series mostly up to 28.7 µM; activity change, negative = inhibition: at the top concentration. The gist of the method: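 Single-generation (48 h, 37 C) exposure of integrated firefly luciferase-reporter P. falciparum in red cells, 0.1% parasitemia at 2% hematocrit, Albumax-supplemented RPMI. Falling luciferase signal marks parasite growth inhibition.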
As to `CCC(=O)NC(=S)Nc1ccc(NC(=O)c2ccc(C)c([N+](=O)[O-])c2)cc1`, the Potency was 14.1 µM (active).
On the same count and under the same terms, the figure for `O=C(NCc1ccc2[nH]c3c(c2c1)CCCC3)c1ccc(S(=O)(=O)N2CCCC2)cc1` is 15.8 µM (active); for `CCOC(=O)[C@H]1[C@H]2COc3cc(OC)ccc3[C@@H]2N2C(=O)N(c3ccc(Cl)cc3)C(=O)[C@@]12C` it is 12.6 µM (active).
On the same count and under the same terms, the figure for `O=C(Nc1nc(-c2ccccn2)cs1)C1COc2ccccc2O1` (configuration not stated) is 6.31 µM (active); for `CN1c2ccccc2-c2nc3ccccc3n2C1c1cccs1` (configuration not stated) it is 7.08 µM (active); for `CCC1CCC(C(=O)NC(CCSC)C(=O)NCCN(CC(C)C)CC(C)C)CC1` (configuration not stated) it is 12.6 µM (active).
On to `CCCC1O[C@@H]2CC3C4CCC5=CC(=O)C=C[C@]5(C)C4C(OC(C)=O)C[C@]3(C)[C@]2(C(=O)COC(C)=O)O1` (some centres not stated), for which the Potency was 7.08 µM (active).
On the same count and under the same terms, the figure for `Nc1nonc1-n1nnc(C(=O)N/N=C/c2ccc(Cl)cc2)c1-c1ccc2c(c1)OCO2` is 0.0562 µM (active); for `CN(C)c1ccc(NC(=S)NC23CC4CC(CC(C4)C2)C3)cc1` it is 12.6 µM (active); for `COc1cnc(-c2ccccn2)nc1Oc1ccc(C(C)(C)C)cc1` it is 4.47 µM (active).
Still for that read-out and setting: then `CC(CN1CCC(n2nccc2NC(=O)c2ccccc2Cl)CC1)c1ccccc1` (configuration not stated), with 15.8 µM (active).
For `CCC(C)NC(=O)c1cc(Cl)c(NC(=O)C2=C(C)OCCS2)cc1OC` (configuration not stated), the Potency is 11.2 µM (active).
With `O=C(Nc1ccccc1)c1cccc(S(=O)(=O)NCc2ccco2)c1`, the “activity change, negative = inhibition” value was -16.7% (inactive).
On the same count and under the same terms, the figure for `CCOC(=O)NC(=O)COC(=O)c1ccc(O)cc1` is -10.4% (inactive).
For `Cc1ccc(-n2ncc3c2CC(C)(C)CC3NC(=O)c2c(C)noc2C)cc1` (configuration not stated), the Potency was 11.2 µM (active).
Still for that read-out and setting: the figure for `CCOC(=O)c1c(C)sc2c1N(C(=O)CCl)c1cc(Cl)ccc1S2` is 3.98 µM (active).
Regarding `Cc1nn(C)c(C)c1C(C)NC(=O)c1ccc(OC2CCN(Cc3ccccn3)CC2)cc1` (configuration not stated), the “activity change, negative = inhibition” value is -41.6% (inactive).
Regarding `Cc1c(Cl)ccc2c(C(=O)O)cc(-c3ccccc3)nc12`, the “activity change, negative = inhibition” value is 13.9% (inactive).
For the molecule `CC[C@H]1OC(=O)[C@H](C)[C@@H](O[C@H]2C[C@@](C)(OC)[C@@H](O)[C@H](C)O2)C(C)[C@@H](O[C@@H]2O[C@H](C)C[C@H](N(C)C)[C@@H]2O)[C@](C)(OC)C[C@@H](C)C(=O)[C@H](C)[C@@H](O)[C@]1(C)O` (some centres not stated), the “activity change, negative = inhibition” value was -15.5% (inactive).
In the case of `COc1ccc(N2CCN(C3CCCN(Cc4ccc(F)cc4)C3)CC2)cc1` (configuration not stated), the Potency was 11.2 µM (active).
Same read-out and setting: then `CC1CN(c2nc(-c3ccc(Br)cc3)nnc2-c2ccccc2)CC(C)N1` (configuration not stated), with 3.98 µM (active); and `CCOc1cc(/C=C2\CN(CC)C/C(=C\c3ccc(O)c(OCC)c3)C2=O)ccc1O`, with 3.98 µM (active).
With `Cc1c(C#N)c(NC(=O)CCl)n(Cc2ccccc2)c1C`, the Potency was 7.08 µM (active).
Same read-out and setting: the figure for `O=C(Cn1ncc2c3ccccc3n(Cc3cccc(Cl)c3)c2c1=O)NCc1ccccn1` is 14.1 µM (active); for `COc1ccc(S(=O)(=O)N2CCCCCC2)cc1C(=O)N(C)CC(=O)Nc1cc(C)ccc1C` it is 7.94 µM (active); for `O=C(CSc1nnc(-c2ccco2)o1)N1c2ccccc2CCc2ccccc21` it is 10 µM (active).
Regarding `O=C(Nc1ccc(F)cc1)c1ccc(CN2CCc3ccccc3C2)cc1`, the Potency was 12.6 µM (active).
Same read-out and setting: the figure for `Cc1cccc(N(C)C(=O)CN(C)S(=O)(=O)c2ccc3c(c2)c(=O)n(C)c(=O)n3C)c1` is 12.6 µM (active).
As for `N#Cc1cc(S(=O)(=O)c2ccccc2)c(N)[nH]c1=O`, the “activity change, negative = inhibition” value is -20.3% (inactive).
For the molecule `O=S(=O)(c1cccs1)N1CCC(CO)(Cc2cccc(F)c2)CC1`, the “activity change, negative = inhibition” value was -62% (inactive).
For `CC(Oc1ccccc1F)C(=O)Nc1ccc2ccccc2c1` (configuration not stated), the “activity change, negative = inhibition” value was 34.4% (inactive).
Consider `Cc1cc(C)cc(CC(Cc2nc3ccccc3[nH]2)c2nc3ccccc3[nH]2)c1` (configuration not stated), for which the Potency is 2.24 µM (active).
Still for that read-out and setting: then `COc1cc2c(O)c3c(c(-c4ccc5c(c4)OCO5)c2cc1OC)C(=O)OC3`, with 10 µM (active); and `CCOc1cc(/C=C/C(=O)Nc2ccc(C(=O)NCCN(CC)CC)cc2)ccc1OCC(C)C`, with 1.78 µM (active); and `Cc1ccc(C(=O)C(C(=O)/C=C/c2ccccc2)=C2SCCCS2)cc1`, with 14.1 µM (active).
The same measure, in the same setting: then `CC[C@@H](C(=O)[C@@H](C)[C@@H](O)[C@H](C)CCc1ccc(C)c(O)c1C(=O)O)[C@H]1O[C@](CC)([C@H]2CC[C@](O)(CC)[C@H](C)O2)C[C@@H]1C`, with 0.708 µM (active).
Still for that read-out and setting: then `COc1cc(OC)c2c(-c3cccc(-c4cccc(N)c4)c3)cc(=O)oc2c1`, with 10 µM (active).
In the case of `CCOC(=O)c1ccc(N2N=C(C)/C(=C/C=C/c3ccco3)C2=O)cc1`, the Potency is 6.31 µM (active).
As for `CC(=O)Nc1nc2ccccc2n1Cc1ccc(C)cc1`, the Potency is 6.31 µM (active).
Take `CCCC(=O)NC(c1ccccc1)c1c(O)ccc2ccccc12` (configuration not stated): the Potency is 7.08 µM (active).
The same measure, in the same setting: then `Cc1cc(Cl)cc(C)c1OCCn1ccnc1`, with 12.6 µM (active).
With `CC(C)c1cc(NC(=O)CCl)on1`, the Potency was 10 µM (active).
Same read-out and setting: the figure for `CCOC(=O)c1c(CS(=O)(=O)c2ccccc2)n(C)c2cc(Br)c(O)cc12` is 12.6 µM (active).
Turning to `CCOC(=O)C(=Cc1ccc(-n2cncn2)cc1)C(=O)OCC`, the Potency is 15.8 µM (active).
On the same count and under the same terms, then `COc1ccc(-c2c(C(C)=O)c(C)n(C)c2C)cc1`, with 12.6 µM (active).
As to `COc1ccc(Cl)cc1NC(=O)C(=O)NCc1ccncc1`, the “activity change, negative = inhibition” value is -9.93% (inactive).
Still for that read-out and setting: then `Cc1c(OCC(=O)NCc2cccnc2)ccc2c3c(c(=O)oc12)CCC3`, with -10.9% (inactive).
The same measure, in the same setting: then `O=c1[nH]c(C(F)(F)F)nc2ccc3ccccc3c12`, with -8.91% (inactive).
As to `CCOC(=O)C1=C(NC(=S)NC(=O)c2ccccc2)c2ccccc2CC1(C)CC` (configuration not stated), the Potency was 11.2 µM (active).
Turning to `CCCn1c(CN2CCN(C(=O)OCC)CC2)nc2cc(NC(=O)C(C)C)ccc21`, the Potency was 11.2 µM (active).
Regarding `Cc1cccc2cc3c(nc12)SC(=NCC1CCCO1)N(Cc1ccco1)C3` (configuration not stated), the Potency is 1.78 µM (active).
Consider `O=C(O)CCn1c(-c2ccccc2)cc2c1CCCC2=O`, for which the “activity change, negative = inhibition” value was -9.21% (inactive).
Consider `OCC1(CCOc2ccccc2)CCN(Cc2nc3ccc(F)cc3[nH]2)CC1`, for which the Potency is 12.6 µM (active).
Still for that read-out and setting: the figure for `CC(Sc1nc2cc(Cl)ccc2s1)C(=O)Nc1cccc(S(=O)(=O)N2CCOCC2)c1` (configuration not stated) is 12.6 µM (active).
On to `Cc1c(CC(=O)N2C[C@H]3C[C@@H](C2)c2cccc(=O)n2C3)c(=O)oc2cc3occ(C(C)(C)C)c3cc12`, for which the Potency is 12.6 µM (active).
Same read-out and setting: then `Cc1cc(=O)oc2c1ccc1oc(/C(=N/O)c3ccccc3)c(C)c12`, with 7.94 µM (active); and `COc1ccc(C)cc1NC(=O)C(Sc1nnc(Nc2cc(C)ccc2OC)s1)c1ccccc1` (configuration not stated), with 14.1 µM (active).

The values are drawn from PubChem BioAssay AID504850 (National Center for Advancing Translational Sciences (NCATS), 2011).
